This is a sample that favours compounds with a hit; in the whole collection about 9.3% have one here.
ELG1 genotoxic: inducers of genotoxicity in HEK293T ELG1-luciferase cells; HEK293T ELG1-luciferase reporter, luminescence, 16 h; Potency, µM (top dose mostly 46 µM), inactives show at the highest dose activity change, positive = activation, actives largely listed as activators; 330,000 compounds, 1.3% hits; AID 504466; note: % of control where 0% means no effect; nearly all actives have a fitted effect of over 60% in size
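16 hr compound incubation (37 °C, 5% CO2) of HEK293T cells carrying luciferase-tagged ELG1; luciferase then measured by ONE-Glo luminescence after 30 min at RT.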
SMN2 splice enh: enhancers of SMN2 splice variant expression; Potency, µM (titrated, usually from 46.1 µM), inactives show top-dose activity change, positive = activation, hits mostly activators; AID 1458; HEK293 SMN2-luciferase splicing reporter, luminescence, 30-36 h; 210,000 compounds, 2.8% hits; note: % of control where 0% means no effect; nearly all actives have a fitted effect of over 55% in size
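HEK293 cells carry an SMN2 […]–luciferase reporter in which exon 7 inclusion puts luciferase in frame. Cells were plated 10-12 h before compound addition, then incubated 30-36 h at 37C. ONE-Glo luminescence was read; sodium butyrate at 4.5 mM final served as control.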
FLuc counter: firefly luciferase modulation, counter-screen for miR-21 project; P08659; purified FLuc, Km substrates, luminescence inhibition; Potency, µM (titrated, usually from 57.5 µM), for inactives: top-dose activity change, negative = inhibition, hits mostly inhibitors; 360,000 compounds, 6.9% hits; AID 588342;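 note: plate controls were vehicle for no effect and reference inhibitor for full effect; nearly all actives have a fitted effect of over 55% in size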
Target sequence (P08659 whole entry, looked up): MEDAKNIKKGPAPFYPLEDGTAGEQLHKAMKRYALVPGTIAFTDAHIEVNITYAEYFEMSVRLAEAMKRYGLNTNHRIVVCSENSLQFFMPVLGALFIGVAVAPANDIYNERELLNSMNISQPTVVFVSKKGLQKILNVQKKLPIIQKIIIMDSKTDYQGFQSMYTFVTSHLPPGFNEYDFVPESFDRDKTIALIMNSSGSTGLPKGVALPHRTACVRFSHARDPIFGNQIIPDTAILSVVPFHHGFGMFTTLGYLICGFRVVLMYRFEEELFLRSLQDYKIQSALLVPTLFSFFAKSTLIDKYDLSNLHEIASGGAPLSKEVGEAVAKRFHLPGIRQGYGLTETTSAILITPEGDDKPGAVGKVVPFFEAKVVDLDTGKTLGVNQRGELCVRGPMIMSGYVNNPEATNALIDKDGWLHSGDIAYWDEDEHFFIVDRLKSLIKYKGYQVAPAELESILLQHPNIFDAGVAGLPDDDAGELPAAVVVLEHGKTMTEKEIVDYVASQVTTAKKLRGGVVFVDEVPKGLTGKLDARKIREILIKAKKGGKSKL
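Purified P. pyralis luciferase, 10 nM final, with Km-level 10 uM D-luciferin and 10 uM ATP in 50 mM Tris acetate pH 7.5, 10 mM Mg acetate, 0.01% Tween-20, 0.05% BSA; 6-point qHTS titration about 60 µM downward; luminescence read.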
Rab9 promoter act: activators of Rab9 promoter | Huh7 Rab9 promoter-luciferase reporter, luminescence, 24 h | Potency, µM (highest dose often 9.22 µM), for the others: at the highest dose activation, negative = inhibition, usual class: activators | 320,000 compounds, 2.8% hits | AID 485297; note: % of control where 0% means no effect; nearly all actives have a fitted effect of over 60% in size
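Measured in stably transfected Huh7 cells bearing a Rab9 promoter–luciferase construct: 24 h compound treatment at 37 °C, followed by luminescence detection.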
ELG1 DNA repair: blocks ELG1-dependent DNA repair in HEK293T cells | HEK293T ELG1-luciferase reporter, luminescence, 16 h; DNA damage induced by 5-fluorouridine | Potency, µM (highest dose often 46.1 µM), for inactives: at the highest dose activity change, negative = inhibition, hits mostly inhibitors | 330,000 compounds, 2.3% hits | AID 504467; note: % is set by controls: 0 for no effect and ±100 for the full control effect; nearly all actives have a fitted effect of over 55% in size
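DMSO vehicle served as the neutral condition. Each well held 2,000 cells given 5-fluorouridine plus compound; after 16 hr at 37 °C/5% CO2, ONE-Glo was added and luciferase measured 30 min later.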
NPC1 promoter act: activators of NPC1 promoter; Huh7 NPC1 promoter luciferase reporter, 24 h; Potency, µM (top dose mostly 9.22 µM), without a hit: at the top dose activation, usual class: activators; 320,000 compounds, 2.4% hits; note: % of control where 0% means no effect; nearly all actives have a fitted effect of over 60% in size
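Stable NPC1-promoter luciferase Huh7 line; cpd (DMSO) 24 h, 37 °C, 5% CO2; Amplite luciferase reagent 10 min RT; luminescence readout. qHTS format.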
Starred values were filed as active, the others as inactive; ? = inconclusive; · = no result shown; [ ] = dose if it differs, or a comment. Calls come from the whole dose curve; as a rule, active = well fitted curve in the direction sought with a large enough effect; inconclusive = small, poorly fitted or top-dose-only effect, or another doubt; inactive = no such curve, though single readings can be large; an effect the other way counts as inactive or inconclusive. Potency is the fitted concentration of half-maximal effect.

SMILES	ELG1 genotoxic	SMN2 splice enh	FLuc counter	Rab9 promoter act	ELG1 DNA repair	NPC1 promoter act
COc1ccc(NC(=O)CSc2nc3c(c(=O)n(C)c(=O)n3C)n2C)c(OC)c1	-1%	·	0%	4%	-9%	-4%
Cc1cccc(NC(=O)c2ccc3c(c2)CCN3S(C)(=O)=O)c1	?	·	15µM*	?	?	?
O=C(c1ccccc1)c1ccc2c(c1)OCCOCCOCCO2	-4%	·	-14%	6%	14%	0%
O=C(O)CCc1nc(-c2ccccc2-n2cccc2)no1	·	-23%[9.22 µM]	·	·	·	·
CC1CCCN(Cc2c(O)ccc3c(=O)c(-c4nc5ccccc5s4)c(N)oc23)C1 (stereo not given)	5%	-15%	6.7µM*	5%	4%	9%
O=C(Nc1cnc2ccccn2c1=O)c1ccc(Cl)cc1Cl	?	1.6µM*	1.7µM*	0.28µM*	?	0.32µM*
Cc1cc(=O)oc2cc(OCC(=O)N3CCCC3)ccc12	3%	·	·	·	17%	·
CCCCN1Cc2c(nc3cc(-c4ccco4)[nH]n3c2=O)C1=O	0%	·	17µM*	12%	15%	3%
OC(COc1ccccc1)CSc1ncn[nH]1 (stereo not given)	-1%	22%	0%	0%	11%	-3%
Cn1cnnc1SCC(=O)Nc1ccc2nc(SCc3cccc4ccccc34)sc2c1	-9%	-21%	-4%	0%	-19%	1%
COc1ccc(-c2csc(NC(=S)NC(=O)c3ccco3)n2)cc1	20%	?	0%	-1%	?	-3%
CN(Cc1ncc[nH]1)C(=O)c1cc(COc2c(F)cccc2F)on1	1%	·	0%	2%	-3%	-4%
CSc1cccc(-n2cc(-c3ccc4c(c3)OCO4)[nH]c2=O)c1	?	?	21µM*	?	?	5%
C=CCn1c(=NC(=O)c2cccc(N3C(=O)CCC3=O)c2)sc2cccc(OC)c21	-8%	·	?	-3%	?	1%
Cc1cccc(C(=O)Nc2cccc(OCc3cc(=O)n4ccccc4n3)c2)c1	·	·	4%	·	·	·
O=C(NCc1ccccc1)c1cccc(COc2ccc(Cl)cc2)c1	?	6.3µM*	17µM*	2.8µM*	?	1.8µM*
COC(=O)c1ccc(N=Nc2c(C)[nH]n(-c3ccccc3)c2=O)cc1	-5%	·	-7%	-2%	0%	1%
COc1cc(Cl)ccc1OCc1cc(C(=O)N(C)CC2CCCCO2)no1 (stereo not given)	?	·	19µM*	4µM*	?	3.5µM*
Cc1ccc(SCC(=O)Nc2ccc(-c3nc4ccccc4[nH]3)cc2)cc1	?	5.6µM*	-8%	?	9%	?
Cc1nn2c(=O)cc(COC(=O)c3ccc(C(C)(C)C)cc3)nc2s1	·	·	-16%	·	·	·
COc1cc(/C=N/NC(=O)c2cc(-c3ccccc3)sc2N)cc(OC)c1OC	-8%	·	4.8µM*	0%	23µM*	6%
C/C(=N\Nc1nc2ccccc2[nH]1)c1ccc(Cl)s1	2%	-3%	11µM*	17%	?	?
Cc1nc2c3cnn(-c4ccc(C)c(C)c4)c3ncn2n1	?	11µM*	6.7µM*	2µM*	?	2µM*
O=C(Nc1cccc(-c2nnc(-c3ccccc3)o2)c1)C1CC1	6%	-9%	?	0%[1.84 µM]	?	19%
CCCC(=O)n1nc(-c2cccnc2)nc1NCc1cccs1	4%	·	-2%	-4%	-2%	0%
SMILES	ELG1 genotoxic	SMN2 splice enh	FLuc counter	Rab9 promoter act	ELG1 DNA repair	NPC1 promoter act
COCC(=O)N/N=C/c1c(C)[nH]n(-c2ccccc2)c1=O	-3%	·	-13%	11%	?	-8%
COc1ccc(Nc2ncc(C#N)c(N)n2)c(OC)c1	9%	·	-17%	0%	?	11%
COC(=O)c1c(-c2ccccc2)csc1NC(=O)c1ccco1	2.3µM*	-1%	5.4µM*	?	?	2.8µM*
CN(C(=O)COC(=O)/C=C/c1cccc([N+](=O)[O-])c1)C1CCS(=O)(=O)C1 (stereo not given)	-15%	·	-1%	-5%	13µM*	-5%
O=C(N/N=C/c1cc(Br)ccc1O)C(c1ccncc1)N1CCOCC1 (stereo not given)	13%	-97%	-1%	-24%	-10%	-12%
CCc1ccc(OCC(=O)Nc2ccc(-c3cc4ccccc4oc3=O)c(OC)c2)cc1	8%	14%	-1%	1%	-5%	0%
CC(C)(C)NC(=O)C(=O)N/N=C/c1ccc(Br)cc1	8%	-3%	?	7%	?	19%
CCOc1ccc(CC(=O)Nc2cccc(-c3ccc4nnc(C)n4n3)c2)cc1	?	3%	-13%	0%	?	-7%
CN(C)S(=O)(=O)N1CCc2ccc(NC(=O)c3ccccc3Cl)cc2C1	4%	·	11µM*	17%	13%	15%
NC(=O)c1c(NC(=O)c2ccc(N3C(=O)CCC3=O)cc2)sc2c1CCCC2	8%	·	11µM*	-3%	-6%	1%
O=C(Nc1ccc(Cl)cc1)Nc1ccc(N2CCOCC2)cc1	13%	?	-6%	25%	?	16%
CCCCNC(=O)/C(C#N)=C/c1ccc2c(c1)OCCO2	?	14%	9.5µM*	1%	?	-1%
NC(=O)c1c(NC(=O)c2ccccc2C(=O)O)sc2c1CCCC2	-6%	·	17µM*	5%	-1%	2%
O=C(Nc1ccc(CN2CCOCC2)cc1)c1ccc2ccccc2c1	?	·	8.5µM*	1.4µM*	?	1µM*
COc1cc(C(=O)N/N=C/c2ccccn2)cc(OC)c1OC	-3%	-16%	3%	-4%	?	-22%
COc1ccccc1NC(=O)CN(c1ccc([N+](=O)[O-])cc1)S(=O)(=O)c1ccccc1	-4%	-11%	0%	-1%	-17%	-2%
c1cc(-c2cccs2)nc(-c2cccs2)c1	11%	20%	15µM*	4%	?	8%
Cc1[nH]c2ccccc2c1SCc1nnc(SCc2ccc(Cl)cc2)n1C	-17%	·	1%	-4%	16µM*	2%
COc1c(/C=N/Nc2nc(N3CCCCC3)nc(N3CCCCC3)n2)cccc1[N+](=O)[O-]	-8%	?	3%	0%	-2%	-1%
O=C1CCCN1CC1CCCN(Cc2nc(COc3ccccc3)no2)C1 (stereo not given)	0%	·	-2%	0%	-3%	0%
O=c1[nH]c2cc3c(cc2cc1CN(Cc1ccco1)C(=S)NCC1CCCO1)OCCO3 (stereo not given)	-2%	·	-2%	-1%	1%	-8%
COc1ccc(-c2ccc(SC)nn2)cc1	-8%	1.8µM*	1.5µM*	0.1µM*	?	0.5µM*
Cc1ccc2oc(-c3cccc(NC(=O)c4ccc(Br)o4)c3)nc2c1	?	16%	21µM*	11%	?	9%
Cc1cc(C)n2c(nc3ccccc32)c1C(=O)NCc1ccccc1	-1%	-2%	-9%	7%	24%	1%

Screens as filed in PubChem BioAssay.
